Consider 63 molecules from PubChem BioAssay AID1671194 (National Center for Advancing Translational Sciences (NCATS), 2021).

Hit rate of the full screen: of about 140,000 compounds, about 240 (0.17%) were called active. Inconclusive results (about 9%) are left out. Only a selection was taken, and actives are over-represented in it overall. A number with no mark means an inactive call. Calls come from the whole dose curve; as a rule, active = well fitted inhibition curve with a large enough effect; inconclusive = small, poorly fitted or top-dose-only effect; inactive = no such curve, though single readings can be large or run the other way.
Potency is the fitted concentration of half-maximal effect.

A short description of the test: Primary qHTS assay for inhibitors of alpha-synuclein gene (SNCA) expression.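 For activity change, negative = inhibition: plate controls were DMSO cells for no effect and cell-free wells for full effect.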 Note: nearly all actives have a fitted effect of over 45% in size. The conditions noted are these: HEK-293 SNCA-luciferase knock-in, luminescence, 24 h; series mostly up to 57.2 µM; activity change, negative = inhibition: at the top concentration. On the technique in general: In qHTS, concentration-response curves come from the screen itself.
With `O=C(NCc1cccc(F)c1)c1cccnc1N1CC2CC(C1)[C@H]1CCCC(=O)N1C2` (stereo partly drawn), the “activity change, negative = inhibition” value was 14.2%. As for `Cc1ccc(OCC(=O)N2CCC(c3nn(C)c4c3COCC4)CC2)cc1`, the “activity change, negative = inhibition” value is 1.65%. The same measure, in the same setting: the same measure for `CC(=O)N1CCN(C(=O)C2CCCN2Cc2ccc(-c3cc(C)cc(C)c3)cc2)CC1` (stereo not drawn): 22.3%; for `COc1ccc(-c2ccnc(N[C@H]3CO[C@H]4[C@@H]3OC[C@H]4OC(=O)Nc3cccc4ccccc34)n2)cc1`: 5.69%. Turning to `COc1ccc(-c2nc3ccncc3[nH]2)cc1`, the Potency was 10 µM (active). On to `Cc1cccc(OCCc2noc(C3CCCN(Cc4ccccc4C#N)C3)n2)c1` (stereo not drawn), for which the “activity change, negative = inhibition” value was 45.5%. On the same count and under the same terms, the same measure for `Cc1ccccc1-c1ccnc(-c2nnc(C)n2C(C)C)c1`: -7.25% [at 87.6 µM]; for `COc1ccc(NC(=O)c2c(C)oc3ccn(Cc4ccc(F)cc4)c(=O)c23)c(OC)c1`: 1.86%; for `CN1CCN(C[C@@H]2CN(C(=O)CCc3c[nH]c4ccccc34)C[C@@H]2CO)CC1`: 1.82%. Turning to `COc1ccccc1NC(=O)Cn1c(-c2ccc(F)cc2)nc(C)c(CCO)c1=O`, the “activity change, negative = inhibition” value is 27.5%.

As for `O=C(c1n[nH]c2c1CCCC2)N1CCC2(CC1)NC(=O)N(c1ccc(F)cc1)N2`, the “activity change, negative = inhibition” value was 0.129%. As to `CS(=O)(=O)N(Cc1ccccn1)C1CN(C(=O)NCCc2ccccc2)C1`, the “activity change, negative = inhibition” value is -15.2%. Regarding `Cc1ccc(OCCn2c(CNc3ccccc3C)nc3ccccc32)cc1`, the “activity change, negative = inhibition” value was 41.7%. Turning to `COc1ccc(CN2CC(Oc3ccc(OC)cc3)C2)cc1`, the “activity change, negative = inhibition” value is -5.4% [at 87.6 µM]. On the same count and under the same terms, the same measure for `O=C(C1CCCN(Cc2cccc(-c3ccc(F)cc3F)c2)C1)N1CCN(Cc2ccccc2)CC1` (stereo not drawn): -16.7%; for `COc1ccc(C(=O)N2CCCC2C(=O)N2CCCC2c2nc3ccncc3[nH]2)cc1` (stereo not drawn): -1.63%; for `COCCCn1c(C)cnc1CC1CCN(C(=O)CC2CCCCC2)CC1`: -4.37%. Same read-out and setting: the same measure for `COc1ccc(CC(=O)NC2CCN(c3cc(-c4ccccc4)[nH]n3)CC2)cc1`: 0.566%; for `c1ccc(CNC[C@H]2Cn3cc(-c4ccccc4)nc3CO2)cc1`: 84.9% [at 87.6 µM].

For the molecule `Cc1ccc2c(C(=O)N3CCCC(C#N)C3)cc(-c3cnn(C(C)C)c3)nc2c1` (stereo not drawn), the “activity change, negative = inhibition” value is 3.68%. With `O=S(=O)(c1cccc(F)c1)N1CC[C@@H]2COCCN(Cc3cccnc3)[C@@H]2C1`, the “activity change, negative = inhibition” value is 16.8%. Consider `COc1ccc(-c2ccc3c(n2)CN(CCOc2ccccc2)C(=O)CO3)cc1F`, for which the “activity change, negative = inhibition” value is -7.82% [at 87.6 µM]. The same measure, in the same setting: for `O=C1Nc2ccccc2C2(CCN(S(=O)(=O)c3cccc(C(F)(F)F)c3)C2)O1` (stereo not drawn) the value was -6.5%. For the molecule `CCOc1ccc(NC(=O)CSc2c3c(nc4ccccc24)CCCC3)cc1`, the Potency was 28.2 µM (active). Take `O=C(NCc1ccccc1)C1CCN(c2nccc(Nc3ccccc3Cl)n2)CC1`: the “activity change, negative = inhibition” value is 15.5%.

For the molecule `CCN(CC)Cc1ccc2c(c1)CN(C(=O)Cc1c[nH]c3ccccc13)CCO2`, the “activity change, negative = inhibition” value was 1.62%. Same read-out and setting: for `CC[C@H]1CN(C(=O)Nc2cccc(C(F)(F)F)c2)CC[C@H]1CC(=O)NCCSC` the value was -20% [at 87.6 µM]; for `CC(=O)Nc1cccc(-c2cn(C)c(=O)n3cc(COc4ccnn4C)nc23)c1`, 6.13% [at 87.6 µM].

As for `COc1ccc(-c2ncc3c(n2)OCCN(CC2CC2)C3=O)cc1`, the “activity change, negative = inhibition” value was -22.4% [at 87.6 µM]. Still for that read-out and setting: the same measure for `COC[C@H]1CCCN1C(=O)C[C@@H]1C[C@H]2O[C@H](CNC(=O)N[C@@H](C)c3ccccc3)[C@@H](O)[C@H]2O1`: 3.35%; for `O=S(=O)(c1ccccc1)N1CCC(F)(c2nc(Cc3ccccc3)no2)CC1`: -21.3%.

In the case of `CCn1cc2nc(SCc3ccccc3Cl)n(CCc3ccccc3)c(=O)c2n1`, the Potency is 14.1 µM (active). As to `CN(C)c1ccc(CN[C@H]2[C@H](O)[C@@H](N3CCC(Cc4ccccc4)CC3)[C@@H]3OC[C@H]2O3)cc1`, the “activity change, negative = inhibition” value is -9.07%. Same read-out and setting: the same measure for `O=C1CCN(S(=O)(=O)c2ccc3c(c2)CCC3)CCCC(c2nc(-c3cnccn3)no2)CCN1` (stereo not drawn): 11.3%; for `O=C(NC1CCCCC1)[C@H]1O[C@H](CCN2CCNCC2)CC[C@@H]1O`: 9.12% [at 87.6 µM]; for `CCOC(=O)C1CCCN(C(=O)Cc2ccc(N(Cc3cccc(F)c3)C(=O)c3ccco3)cc2)C1` (stereo not drawn): -23.9%. Same read-out and setting: the same measure for `Cc1nnc(-c2cc(-c3ccccc3)ccn2)n1CCc1ccccc1`: 32.3% [at 87.6 µM]; for `COc1cc(OC)c(CNC(=O)c2c(C)noc2-c2cc(OC)c(OC)c(OC)c2)c(OC)c1`: -14%. On to `Cc1ccccc1C(=O)N1CCC2(CC1)CCN(Cc1cccs1)c1ccccc1O2`, for which the “activity change, negative = inhibition” value was 20%.

On to `CCOc1cccc(CNC(=O)CC2CCCCN(Cc3ccccc3)C2=O)c1` (stereo not drawn), for which the “activity change, negative = inhibition” value was -19.5%. On to `CCOc1cccc(CN2CCC3(CC2)CN(C)CC3COC)c1` (stereo not drawn), for which the “activity change, negative = inhibition” value is 8.9%. Still for that read-out and setting: the same measure for `CCCCn1c(=O)c(C(=O)NCCSC)nc2cccnc21`: 3.61% [at 87.6 µM]; for `CC(C)NC(=O)C1CCC(Cn2c(=O)c3sccc3n(Cc3ccc(F)cc3)c2=O)CC1` (stereo not drawn): -16.7%. Consider `COc1ccccc1-c1cc(C(=O)NCCSC)nn2cccc12`, for which the “activity change, negative = inhibition” value was 7.11%. Same read-out and setting: the same measure for `C[C@H](C(=O)N1Cc2ccccc2CC2(CCN(Cc3ccncc3)CC2)C1)c1ccccc1`: 12.6%. Still for that read-out and setting: the same measure for `CCN(CC)C(=O)CSc1nc2ccsc2c(=O)n1Cc1ccccc1Cl`: -0.0876%; for `O=C1NCCCCCCN(Cc2ccncc2)[C@@H]2CN(CC3CC3)CC[C@@H]12`: -21.1%; for `O=C(c1nc2cccnc2n(Cc2ccccc2)c1=O)N1CCN([S+](=O)([O-])c2ccccc2)CC1`: -16.6%. On the same count and under the same terms, the same measure for `COc1cccc(CNC(=O)c2cc(-c3cccnc3)nc3c2cnn3C)c1`: -17.4%; for `O=C([C@@H]1C[C@H](c2ccc(F)cc2)N([S+](=O)([O-])C2CC2)C1)N1CCN(c2ccccn2)CC1`: 54.6%. In the case of `CCOc1cccc(CN2CCC(Oc3ccc(-c4noc(C5CC5)n4)cc3)C2)c1` (stereo not drawn), the “activity change, negative = inhibition” value is -28.9%. Same read-out and setting: for `O=C(NCCc1ccccn1)c1ccc2c(c1)N(S(=O)(=O)c1ccccc1)CC2` the value was 46.9%; for `CCOc1cc(C)c(CN2C[C@@H](CN(C)C)C[C@H](CO)C2)cc1C(C)C`, -24.3%; for `Fc1ccc(-c2ccnc3nc(C4CCC4)nn23)cc1`, 12.1%. For `Cc1ccc(CN2CCOc3cc([S+](=O)([O-])N(C)C)ccc3C2)c(F)c1`, the “activity change, negative = inhibition” value was -6.31% [at 87.6 µM]. Take `CN(C)CCc1c[nH]c2ccc(Cn3cncn3)cc12`: the Potency was 2.71 µM (active).

With `COc1cccc(CC(=O)NC2CCN(c3cc(-c4ccc(F)cc4)[nH]n3)C2)c1` (stereo not drawn), the “activity change, negative = inhibition” value was -17.9%.

Consider `CCOC(=O)C1CCCN(C(=O)c2ccc3oc(-c4ccccn4)nc3c2)C1` (stereo not drawn), for which the “activity change, negative = inhibition” value was 44.3%. The same measure, in the same setting: the same measure for `CC(C)NC(=O)C1(CCO)CCN(c2ncccn2)C1` (stereo not drawn): 28.1%; for `O=C(CSc1nccn1-c1ccc(F)cc1)Nc1cccc2ccccc12`: -16.9%; for `COc1ccccc1-n1c(=O)c(C(=O)N2CCN(C(=O)Cc3ccc(F)cc3)CC2)nc2cccnc21`: 4.21%.

For `CN(Cc1ccccc1)C(=O)CC1CCN(C(=O)CCC2CCCC2)C1` (stereo not drawn), the “activity change, negative = inhibition” value was 5.5%.

For the molecule `COc1ccc(CC2CCOC3(CCN(C(=O)NCC(C)C)CC3)C2)cc1` (stereo not drawn), the “activity change, negative = inhibition” value is -8.11%.
